# Source: the supplement of paper PMC3334620
# Whole data set: some 33,000 sequences, median “E-score (-0.5 to 0.5)” near -0.016, cut for the highest 2% near 0.32. The full list was thinned out, with the highest values kept by preference.
# Molecular target: T1, Stp1 (UniProt B3LFK1)
# T1 sequence: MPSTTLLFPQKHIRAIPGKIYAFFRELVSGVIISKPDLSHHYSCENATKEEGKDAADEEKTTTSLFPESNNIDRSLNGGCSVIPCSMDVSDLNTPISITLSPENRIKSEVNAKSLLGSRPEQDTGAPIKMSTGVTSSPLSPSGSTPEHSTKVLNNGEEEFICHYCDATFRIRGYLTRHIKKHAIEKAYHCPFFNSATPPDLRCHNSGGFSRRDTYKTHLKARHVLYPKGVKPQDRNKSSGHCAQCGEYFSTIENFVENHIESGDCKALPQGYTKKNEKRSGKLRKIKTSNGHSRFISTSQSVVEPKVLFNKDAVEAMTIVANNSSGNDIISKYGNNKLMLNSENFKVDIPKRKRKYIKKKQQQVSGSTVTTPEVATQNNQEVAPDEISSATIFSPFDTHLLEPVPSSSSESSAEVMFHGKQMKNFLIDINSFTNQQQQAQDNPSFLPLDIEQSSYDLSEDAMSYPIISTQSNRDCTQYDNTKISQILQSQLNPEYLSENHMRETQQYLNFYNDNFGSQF
# Test: PBM E-score (8-mer binding enrichment) (E-score (-0.5 to 0.5)); higher = stronger / more preferred TF binding
# Conditions: protein concentration: 200 nM; construct: GST-full length
# Protocol: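 Universal 'all 10-mer' protein binding microarrays (Agilent AMADID 015681) probed with GST-tagged S. cerevisiae TFs (full-length or DBD) made by in vitro transcription/translation (PURExpress), about 100-200 nM. Bound TF was detected with fluorescent anti-GST. Each ungapped 8-mer (which stands for itself and its reverse complement) is scored by the PBM enrichment score (E-score), a modified Wilcoxon-Mann-Whitney statistic from -0.5 to +0.5, computed with the Universal PBM Analysis Suite. Scale: above 0.35 generally sequence-specific binding.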
row,Sequence,PBM E-score
1,CCTAGCCA,-0.0258
2,ATGTCCTC,-0.113
3,CAGCGCCA,0.0346
4,ACGCCGAA,0.21
5,AGTCTTCC,-0.0735
6,AGCGGCAG,0.301
7,CGCGTGCC,0.325
8,CGCACTCC,-0.172
9,GCGCGCCA,0.268
10,CACCGACA,0.0706
11,CCACCCGG,-0.218
12,CCCTTCTC,-0.259
13,CTATATAG,-0.0268
14,AAGCTGTC,-0.113
15,AAGGCATT,0.322
16,GGGCATAC,-0.00074
17,GCGCGGGA,0.163
18,ATGCTGAC,-0.0531
19,GACTGACC,-0.312
20,ACCTTTCT,-0.0776
21,ATACGGAA,0.268
22,GAGACAGA,-0.0347
23,GCCGGCTA,0.0397
24,GCCGTTTA,0.443
25,GAAGCTGC,-0.188

row,Sequence,PBM E-score
1,GCAAGGCC,0.151
2,CGGGCATA,-0.155
3,GACGGCGA,0.4
4,ATACTGGC,-0.284
5,CGCCTTCC,0.206
6,CATATTCC,-0.14
7,ACCGCGGT,-0.3
8,CCGTATAA,0.341
9,CCGGTAGG,0.0318
10,CGATAAGA,0.0597
11,CACGGTAG,-0.0367
12,GCCGTCCA,0.364
13,CGACGCCG,0.457
14,CGAGCGGA,0.114
15,ACCGACGA,-0.0695
16,CACGGGCA,0.231
17,ACACACGA,0.135
18,CGGCGAAG,0.292
19,ATGGTAAA,0.0118
20,AACGCCTC,0.225
21,GAGGGTAC,-0.22
22,CGGCATTA,0.436
23,AGTACGGA,0.154
24,CCCCGCCG,0.0774
25,CAGGGCGA,0.0902

row,Sequence,PBM E-score
1,GACGCGAC,-0.0598
2,TAGTGCAA,0.0577
3,AGATCCTG,-0.32
4,CAAAGGCA,0.184
5,AAATTAAG,-0.00684
6,GATCCTAA,-0.164
7,CGCGGTGA,0.0941
8,CAATCCAA,0.0601
9,ACGAGGTA,-0.0774
10,CATGCCGA,0.188
11,ATATATAT,0.303
12,AAGCGAGC,0.0162
13,GCCGGCGC,0.346
14,AACATAGG,0.0786
15,GCCTAGCC,0.0204
16,CCGGCAGA,-0.0739
17,CGGCTTAA,0.318
18,CGCTGAAG,-0.108
19,ACTCTCAG,0.0178
20,CAAAGCCG,0.316
21,AAGGCGCA,0.316
22,AAAGCGCT,0.16
23,AGGTGGCC,-0.294
24,GGGCCTGA,-0.296
25,GAAGCGCC,0.337

row,Sequence,PBM E-score
1,ACTTTACG,0.0861
2,ATGCGCGG,0.307
3,ATTGATTA,0.338
4,ATCAATGG,-0.0372
5,GAGAGGCA,0.208
6,GCCTTGCA,0.33
7,ACTTAGAA,0.0195
8,AGTCAAGA,-0.0455
9,GAAAGACC,-0.321
10,CACCGTTC,0.0204
11,AATGCCGT,0.485
12,CCTCACCA,-0.0872
13,GGCCGTAA,0.192
14,ACGTGTTA,0.116
15,AGCCGCGA,0.159
16,GGGCCGTA,0.369
17,CTCGGCAG,0.117
18,TACGGCTA,0.349
19,TATAAATA,0.198
20,CTATGGTA,-0.0844
21,CGCCCTGC,0.346
22,GTAGCTGA,-0.154
